# Results: PubChem BioAssay AID651821 (The Scripps Research Institute Molecular Screening Center, 2012)
# Out of some 370,000 compounds screened, about 4,700 (1.3%) were called active. Only a selection was taken, and actives are over-represented in it overall. A number with no mark means an inactive call.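 The calls were made as follows: active = inhibition above the plate cutoff, the mean of all test compounds on that plate plus 3 SD (cut at about 35% in these data); inactive = the rest.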
# Test: binders of r(CAG) RNA repeats, primary screen, biochemical, fluorescence (AID 651821);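 also: 0% = DMSO alone and 100% = 100 µM mitoxantrone as full dye displacement; higher means more dye released from RNA so lower well fluorescence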
# Settings: r(CAG) RNA repeat, TO-PRO-1 dye displacement fluorescence; at 3 µM; stronger effect = higher value
row,SMILES,inhibition
1,Cc1cc(NS(=O)(=O)c2ccc(NC(=O)CSc3nnc(SCc4ccc(F)cc4)s3)cc2)nc(C)n1,43.9% (active)
2,Cc1ccccc1CS(=O)(=O)Cc1ccc(C(=O)Nc2ccc(Cl)cc2)o1,6.61%
3,COc1ccc(Cn2ccc3ccc(-c4ccc5ccn(Cc6ccccc6C)c5c4)cc32)cc1,15.1%
4,NS(=O)(=O)c1ccc(CNC(=S)NC(=O)c2ccco2)cc1,0.4%
5,O=C(CSc1nnc(COc2ccccc2)n1-c1ccc(Cl)cc1)Nc1ccc2c(c1)OCO2,5.42%
6,Nc1nc2c(ncn2[C@@H]2O[C@H](C(=O)N[C@H](Cc3ccccc3)C(=O)NCC3CCCCC3)[C@@H](O)[C@H]2O)c(=O)[nH]1,6.66%
7,CCOC(=O)C(NC(=O)CC(C)C)(Nc1sc2c(c1C(N)=O)CCCC2)C(F)(F)F (stereo unspecified),-6.2%
8,CCn1c(SCC(C)=O)nc2sc3c(c2c1=O)CCCC3,4.43%
9,COc1cc2ccccc2cc1C(=O)Nc1ccc(S(=O)(=O)Nc2cc(C)on2)cc1,67.5% (active)
10,Cc1ccc(-c2nc3c(C)cc(Br)cn3c2Cc2ccccc2)cc1,10.3%
11,O=C(O)c1ccc(N/N=C/c2cn(-c3ccccc3)nc2-c2cccs2)cc1,70.5% (active)
12,Nc1ncnc2c1ncn2C1OC(CO)CC1O (stereo unspecified),0.74%
13,O=C(O)C1CC=C(Cl)CC1C(=O)NCc1ccccc1 (stereo unspecified),1.32%
14,CCCCCN1CCCCC(NC(=O)C(C)CCC)C1=O (stereo unspecified),-0.91%
15,C=CCOC/C=C/C#CCN(CC=C)Cc1ccc(OC)cc1OC,-2.46%
16,Cc1c(C)c2c(OCC(=O)NCCCO)cc3c(c2oc1=O)CCC(C)(C)O3,-6.81%
17,CC(C)CC(=O)N/C(N)=N/c1nc2ccccc2s1,0.1%
18,O=C(O)CCn1cc(/C=C/C(=O)c2ccc(Cl)cc2)c(-c2cccc(Br)c2)n1,82.8% (active)
19,O=C(Nc1c(-c2ccccc2)nc2c(Br)cc(Br)cn12)c1ccco1,7.88%
20,O=S1(=O)c2ccc(Br)cc2OC[C@@H](Cc2ccccc2)N1Cc1cn(Cc2ccco2)nn1,4.58%
21,O=C(COc1ccc([N+](=O)[O-])cc1)Nc1cccc(C(=O)Nc2ccccc2C(=O)O)c1,77.5% (active)
22,Cc1cc(F)ccc1S(=O)(=O)Nc1ncnc2scc(-c3ccc(F)cc3)c12,40.3% (active)
23,CCCc1cc(=O)[nH]c(SCC(=O)Nc2ccc(C(=O)Nc3ccccc3OC)cc2)n1,31.1%
24,CC(=O)Nc1ccc(C(=O)CSc2nc3ccc(C)cc3[nH]2)cc1,14.5%

row,SMILES,inhibition
1,COc1ccc(CCNC(=O)CSc2nc3c([nH]2)c(=O)n(C)c(=O)n3C)cc1,1.31%
2,COC(=O)C12C=C3CC(c4ccccc4)=C3C(=O)N1Cc1[nH]c3ccccc3c1C2 (stereo unspecified),7.34%
3,CCn1c(SCC(=O)N/N=C/c2ccccc2OCC(=O)O)nnc1-c1ccc(C(C)(C)C)cc1,18.1%
4,COC(=O)c1cccc(Cn2ccc3ccc(-c4ccc5ccn(C(=O)c6ccccc6C)c5c4)cc32)c1,10.1%
5,CSc1ccc(C=Nn2c(-c3ccc(F)cc3)n[nH]c2=S)cc1,45.4% (active)
6,CC(=O)OC1CCC2(C)C(=CCC3C4CC(=O)N(O)C(=O)C4(C)CCC32)C1 (stereo unspecified),5.82%
7,Cc1ccc(-c2nnc(SCC(=O)N/N=C/c3cccs3)n2-c2ccc(C)cc2)cc1,2.97%
8,CCOC(=O)[C@]12CCCC3=C1N(CCC3)C(=O)[C@@H](CC(=O)NCC13CC4CC(CC(C4)C1)C3)C2,-1.58%
9,C=CC1=CCN(S(=O)(=O)C(C)(C)C)[C@@H]1CCO,8.95%
10,O=C(CSc1nc2ccccc2n1Cc1ccccc1Cl)N/N=C\c1c[nH]c2ccccc12,12.2%
11,Cc1ccc(NC(=O)Cc2cccc(F)c2)c(S(=O)(=O)N2CCOCC2)c1,-0.87%
12,COc1ccc(S(=O)(=O)NCC(c2ccc(C)cc2)N2CCN(C)CC2)cc1OC (stereo unspecified),-10.5%
13,CCc1ccc(C2=CC(=O)CC(C)(C)C2=O)cc1,3.63%
14,Cc1ccc(S(=O)(=O)/N=C2\C=C(NS(=O)(=O)c3ccc(C)cc3)C(=O)c3ccccc32)cc1,59.4% (active)
15,Cc1cc(NS(=O)(=O)c2ccc(NC(=S)NC(=O)c3ccc(F)cc3Cl)cc2)no1,33.1%
16,Cc1ccc(S(=O)(=O)N2CC3C(=O)C[C@@H](c4ccccc4Cl)N(S(=O)(=O)c4ccc(C)cc4)C3CC2c2ccccc2)cc1 (stereo partly specified),8.71%
17,O=C(NC1CCC1)c1ccc(C#CC2CC2)cn1,4.07%
18,O=C(COc1ccc2c3c(c(=O)oc2c1)CCC3)NC1CCCCC1,-4.24%
19,COC(=O)C1CN(Cc2cn(Cc3ccc(F)cc3)nn2)CCS(=O)(=O)N1Cc1ccc(Cl)cc1 (stereo unspecified),-1.1%
20,O=S1(=O)c2c(cccc2N2CCCC2)O[C@H](COCc2ccccc2)CN1C1CC1,1.71%
21,O=C(O)c1ccc(NC(=O)c2cn(-c3ccccc3)nc2-c2ccc(Cl)cc2)cc1,80.9% (active)
22,Cc1ccc(S(=O)(=O)NNC(=O)/C=C/c2cccc(F)c2)cc1,3.74%
23,O=C1/C(=C/c2cccs2)SC(=S)N1C1CCS(=O)(=O)C1 (stereo unspecified),-0.31%
24,CC(=O)Nc1ccc(S(=O)(=O)N(CCc2ccccc2)CC(=O)N/N=C/c2ccc(C(=O)O)cc2)cc1,40.4% (active)

row,SMILES,inhibition
1,COC(=O)C1=C(C)N(Cc2ccc(C(F)(F)F)cc2)C(=NCc2ccccc2)NC1c1ccccc1C(F)(F)F (stereo unspecified),1.95%
2,O=C(CCCN1C(=O)/C(=C\c2ccco2)SC1=S)Nc1cccc2ccccc12,40.1% (active)
3,O=C1CCC2(CCC(c3ccc(Cl)cc3)CC2)N1CCO (stereo unspecified),0.01%
4,COc1ccc(CNS(=O)(=O)c2cc(-c3cc(C)no3)ccc2C(C)C)cc1,1.21%
5,O=C(N[C@H](Cc1ccccc1)C(=O)N1CCCN(Cc2cccs2)CC1)[C@H]1O[C@@H](n2ccc(=O)[nH]c2=O)[C@H](O)[C@@H]1O,1.68%
6,CN1C(=O)C2CC(O)C(SC3CC4C(=O)N(C)C(=O)C4CC3O)CC2C1=O (stereo unspecified),1.65%
7,O=C(/C=C/c1ccc([N+](=O)[O-])o1)NNC(=O)c1ccc(F)cc1,7.58%
8,c1csc(-c2nnc(SCc3nc4ccccc4[nH]3)o2)c1,0.42%
9,O=c1c(-c2ccc3c(c2)OCCO3)c(C(F)(F)F)oc2cc(O)cc(O)c12,22.9%
10,CC(C)(C)c1ccc(CSc2nnc(-c3cccs3)o2)cc1,-0.86%
11,CN1C[C@]2(C=C3CCCCC3n3c(=O)n(-c4ccccc4)c(=O)n32)N=C1NC(=O)c1ccccc1 (stereo partly specified),8.01%
12,COC(=O)c1cccc(Cn2ccc3ccc(-c4ccc5ccn(C(=O)C6CCCCC6)c5c4)cc32)c1,12.2%
13,O=S1(=O)c2c(cccc2N2CC[C@H](O)C2)O[C@@H]2CCN1C2,2.13%
14,CCOc1ccc(N/C(N)=N/c2nc(C)c(C)c(=O)[nH]2)cc1,1.99%
15,Cc1ccc(-n2c(SCC(=O)Nc3cccc4ccccc34)nnc2-c2ccco2)cc1,6.64%
16,CCCCCCCCN1C(=O)[C@@H](CC(=O)N2CCN(C(=O)OCC)CC2)C[C@@]2(C(=O)OC)C1=C[C@H](C1CCCC1)O[C@@H]2C,5.15%
17,CCOc1ccc(/C=C/C(=O)N(CC)CC(=O)NCc2cccs2)cc1OC,-8.5%
18,COC(=O)C1=C(C)N(Cc2cccc(C(F)(F)F)c2)C(=NCc2ccccc2)NC1c1ccc(Cl)cc1 (stereo unspecified),6.45%
19,O=C(CSc1nnc(SCc2ccc(Cl)cc2)s1)N/N=C/c1ccccc1Cl,5.04%
20,COc1cccc(CSc2nnc(-c3cccnc3)n2Cc2ccccc2)c1,3.2%
21,CCC(C)[C@@H](C(=O)OC)N(CCc1cn(Cc2ccccc2)nn1)S(=O)(=O)c1ccccc1Br (stereo partly specified),2.88%
22,COc1cc(C2CC(=O)N3CN(Cc4ccccc4)CSC3=C2C#N)ccc1OCc1ccccc1 (stereo unspecified),51.3% (active)
23,N#CC1(NC(=O)COC(=O)Cc2n[nH]c(=O)c3ccccc23)CCCCC1,-1.83%
24,C=CCOc1cccc(C2C(C(=O)c3ccc(C)o3)=C(O)C(=O)N2c2nnc(C)s2)c1 (stereo unspecified),6.27%

row,SMILES,inhibition
1,CC(C(=O)Nc1ccc(O)c(C(=O)O)c1)N1C(=O)/C(=C/c2cccs2)SC1=S (stereo unspecified),87.5% (active)
2,CCN(CC(=O)Nc1c(F)cccc1F)C(=O)CN1c2cccc3cccc(c23)S1(=O)=O,-4.19%
3,Fc1ccc2cnc(-c3ccccc3)cc2c1,2%
4,COC(=O)c1ccc(CSc2nnc(NC(C)C)s2)cc1,-4.56%
5,O=c1[nH]c(-c2ccccc2)cn1C1CCN(Cc2ccc(-c3nc4ccc(F)cc4nc3-c3ccccc3)cc2)CC1,14.3%
6,COc1ccccc1C(=O)Nn1cnnc1,-5.43%
7,Cc1ccc(S(=O)(=O)N2CCCC2CO)cc1 (stereo unspecified),-2.42%
8,Clc1ccccc1CSc1nnc(-c2ccco2)c(-c2ccco2)n1,54.8% (active)
9,O=C1c2ccccc2NC(c2ccccc2O)N1NS(=O)(=O)c1ccccc1 (stereo unspecified),2.81%
10,CC(OC(=O)c1ccccc1N1C(=O)C2C3CCC(C3)C2C1=O)C(=O)c1ccccc1 (stereo unspecified),-4.3%
11,O=C(NCCC1=CCCCC1)C1CCN(S(=O)(=O)c2ccc(Cl)s2)CC1,1%
12,Clc1ccc(C(Cn2ccnc2)OCc2ccsc2Cl)c(Cl)c1 (stereo unspecified),2.12%
13,COc1ccccc1C1C(C#N)=C(N)Oc2c1c(-c1ccccc1)nn2-c1ccccc1 (stereo unspecified),54.6% (active)
14,CN(CCO)c1cccc2c1S(=O)(=O)N(Cc1cn(Cc3ccc(C(F)(F)F)cc3)nn1)Cc1ccccc1O2,-1.07%
15,C[C@H]([C@@H](O)[C@@H](O)[C@@H](C)C(C)(C)C)[C@H]1CC[C@H]2C3CC[C@H]4C[C@H](OS(=O)(=O)O)[C@@H](OS(=O)(=O)O)C[C@]4(C)[C@H]3CC[C@]12C (stereo partly specified),88.4% (active)
16,COC(=O)c1ccc(NC(=O)CSc2nc(N)c(NC(=O)c3ccc(Br)o3)c(=O)[nH]2)cc1,8.43%
17,COc1ccc(OCCCC(=O)Nc2nnc(C3CCCO3)s2)cc1 (stereo unspecified),-2.42%
18,CSCCC1NC2(C(=O)Nc3ccc(Cl)cc32)[C@@H]2C(=O)N(C3CCCC3)C(=O)[C@H]12 (stereo partly specified),-2.44%
19,CCc1c(-c2ccccc2OC)ncn1CCc1ccccc1OC,-2.09%
20,CC(C)CSc1nnc(-c2cccnc2)n1Cc1ccccc1,-1.04%
21,CC1CCCCN1S(=O)(=O)c1ccc(S(=O)(=O)N(CC(=O)Nc2ccccc2)Cc2cccs2)cc1 (stereo unspecified),2.51%
22,COc1ccc(-c2cc3ccc(OCc4nn[nH]n4)cc3oc2=O)cc1,44.7% (active)
23,Cc1cccc(CS(=O)(=O)c2ncc(Cl)c(C(=O)Nc3ccc(F)cc3)n2)c1,2.26%
24,CC(=O)Nc1ccc(CN2CCC(Oc3ccc(C(=O)N4CCCC4)cc3)CC2)cc1,-7.88%
